Rows were chosen to be rich in hits. Some 9.2% of all compounds tested hit in one or more screens of this group.
NPC1 promoter act: activates the NPC1 promoter | Potency, µM (top dose mostly 9.22 µM), for the others: at the highest dose activation, usual class: activators | 320,000 tested, 2.4% active | AID 485313 | Huh7 NPC1 promoter luciferase reporter, 24 h; further: % of control where 0% means no effect; nearly all actives have a fitted effect of over 60% in size
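Luminescence from an NPC1 promoter-driven luciferase reporter in stably transfected Huh7 cells was measured after 24 h compound treatment at 37 °C, followed by 10 min ambient incubation with luciferase detection reagent.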
SMN2 splice up: enhancers of SMN2 splice variant expression. 210,000 tested, 2.8% active. Potency, µM (highest dose often 46.1 µM), without a hit: at the top dose activity change, positive = activation, actives largely listed as activators. HEK293 SMN2-luciferase splicing reporter, luminescence, 30-36 h; further: % of control where 0% means no effect; nearly all actives have a fitted effect of over 55% in size
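qHTS luciferase splicing reporter: luminescence rises when SMN2 exon 7 is included in transfected HEK293 cells. Compound exposure lasted 30-36 h at 37C, with 4.5 mM final sodium butyrate as control, followed by a ONE-Glo read.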
FLuc modulator: counter-screen for miR-21 project: firefly luciferase inhibitors or activators | P08659 | purified FLuc, Km substrates, luminescence inhibition | Potency, µM (titrated, usually from 57.5 µM), for the others: top-dose activity change, negative = inhibition, actives largely listed as inhibitors | 360,000 tested, 6.9% active | AID 588342;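 further: plate controls were vehicle for no effect and reference inhibitor for full effect; nearly all actives have a fitted effect of over 55% in size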
Target sequence (P08659 whole entry, looked up): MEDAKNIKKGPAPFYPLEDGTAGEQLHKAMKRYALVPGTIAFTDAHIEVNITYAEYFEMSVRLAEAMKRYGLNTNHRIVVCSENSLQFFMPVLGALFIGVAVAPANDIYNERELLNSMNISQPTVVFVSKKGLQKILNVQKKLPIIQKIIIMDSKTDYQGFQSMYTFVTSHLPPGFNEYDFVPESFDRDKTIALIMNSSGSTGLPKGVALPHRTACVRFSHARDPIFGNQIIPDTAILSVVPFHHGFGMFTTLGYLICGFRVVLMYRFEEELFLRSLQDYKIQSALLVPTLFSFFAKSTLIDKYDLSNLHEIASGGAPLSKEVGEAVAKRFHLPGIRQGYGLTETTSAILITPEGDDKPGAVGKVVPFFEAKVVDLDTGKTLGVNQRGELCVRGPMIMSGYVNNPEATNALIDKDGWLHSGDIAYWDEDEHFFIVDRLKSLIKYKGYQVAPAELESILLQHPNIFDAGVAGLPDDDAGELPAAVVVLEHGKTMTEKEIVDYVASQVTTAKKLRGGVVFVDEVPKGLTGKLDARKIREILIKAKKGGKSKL
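Biochemical qHTS of compounds, final roughly 60 µM downward over six points, against 10 nM purified firefly luciferase using Km concentrations of substrates (10 uM D-luciferin, 10 uM ATP) in Tris acetate pH 7.5 buffer; luminescence output.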
ELG1 DNA repair: inhibitors of ELG1-dependent DNA repair in HEK293T cells; HEK293T ELG1-luciferase reporter, luminescence, 16 h; DNA damage induced by 5-fluorouridine; AID 504467; 330,000 tested, 2.3% active; Potency, µM (top dose mostly 46.1 µM), for inactives: at the highest dose activity change, negative = inhibition, hits mostly inhibitors; further: on the % scale 0 is the no-effect control and ±100 the full control effect; nearly all actives have a fitted effect of over 55% in size
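Step one: seed 2,000 cells per well. Step two: pin-transfer compound or DMSO alongside 5-fluorouridine. Step three: incubate 16 hr, 37 °C, 5% CO2. Step four: add ONE-Glo, wait 30 min, read luminescence.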
Rab9 promoter act: Rab9 promoter activation; 320,000 tested, 2.8% active; Huh7 Rab9 promoter-luciferase reporter, luminescence, 24 h; Potency, µM (highest dose often 9.22 µM), for inactives: top-dose activation, negative = inhibition, actives largely listed as activators; further: % of control where 0% means no effect; nearly all actives have a fitted effect of over 60% in size
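Cell-based reporter: Huh7 stable for Rab9 promoter-driven luciferase, plated in reduced-serum medium with 10% FBS at 1500 cells/well, compound-treated 24 h at 37 °C, luminescence read after 10 min reagent.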
ELG1 genotoxic: genotoxicity induction in ELG1-luciferase HEK293T cells; HEK293T ELG1-luciferase reporter, luminescence, 16 h; Potency, µM (titrated, usually from 46 µM), for inactives: at the highest dose activity change, positive = activation, most hits filed as activators; 330,000 tested, 1.3% active; AID 504466; further: % of control where 0% means no effect; nearly all actives have a fitted effect of over 60% in size
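Luminescence read-out: rising ELG1-luciferase signal, reflecting elevated ELG1 protein under genetic stress, flags genotoxic compounds. Cells were treated for 16 hr at 37 °C before ONE-Glo detection.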
Active calls of the source: *; ? = inconclusive; . = not tested or not shown; [ ] = remark or other dose. The call rests on the fitted dose curve; in most records, active means well fitted curve in the direction sought with a large enough effect; inconclusive means small, poorly fitted or top-dose-only effect, or another doubt; inactive means no such curve, though single readings can be large; an effect the other way counts as inactive or inconclusive. Potency means the concentration at half of the fitted maximal effect.

SMILES	NPC1 promoter act	SMN2 splice up	FLuc modulator	ELG1 DNA repair	Rab9 promoter act	ELG1 genotoxic
Cc1cccc(CNC(=O)C2CCCN(S(=O)(=O)c3cn(C)cn3)C2)c1 (configuration not stated)	.	.	-3%	.	.	.
COc1cc(OC)c(NC(=O)c2ccc3c(Cl)c4c(nc3c2)CCCC4)cc1Cl	.	-4%	-1%	.	.	.
CCn1nc(NS(=O)(=O)c2ccc([N+](=O)[O-])cc2)c2cc3cc(C)ccc3nc21	-2%	.	11µM*	17%	11%	5%
Cc1onc(-c2ccccc2Cl)c1C(=O)NCc1ccccc1F	5%	.	1%	-4%	1%	2%
Cc1ccc(/C=N/N=C/c2ccc(C)s2)s1	1.6µM*	7.1µM*	0.67µM*	?	2.2µM*	3.7µM*
N=C1S/C(=C\c2cccc3ccccc23)C(=O)N1c1ccc(F)cc1	-14%	-18%	6%	-22%	-4%	-1%
O=C1NCCN(Cc2ccc(Cl)c(F)c2)C1CC(=O)N1CCCCO1 (configuration not stated)	-3%	.	-1%	-2%	-13%	-1%
Cc1c(N=Cc2c(O)n(Cc3ccco3)c(=O)c3ccccc23)c(=O)n(-c2ccccc2)n1C	-5%	-27%	2%	23µM*	-4%	-8%
COc1cccc(N=Nc2c(N)[nH][nH]c2=O)c1	25%	10µM*	15µM*	?	28%	?
O=C(CCCOc1ccc(Cl)cc1Cl)Nc1cccnc1	-2%	-18%	?	?	-1%	1%
O=C(N/N=C(\c1ccccc1)c1cccnc1)c1cccc(F)c1	-13%	.	-5%	?	-37%	16µM*
COC(=O)c1cc(S(=O)(=O)N2CCN(c3ccc([N+](=O)[O-])cc3)CC2)c[nH]1	-2%	.	1%	16µM*	8%	-4%
CCc1ccc(NC(=O)CN2C(=O)c3ccccc3Sc3ccc(C(=O)N4CCCC4)cc32)cc1	.	.	-14%	.	.	.
CCCCOc1ccc(-c2cn3ccccc3n2)cc1[N+](=O)[O-]	?	6.3µM*	2.1µM*	?	2.8µM*	?
CCOc1ccc2nc(NC(=O)CSc3ccccc3)sc2c1	22%	?	21µM*	6%	12%	13%
O=C(CNC(=O)c1cccs1)Nc1ccc2c(c1)OCCO2	1.3µM*	.	6µM*	?	1.1µM*	1.6µM*
CCn1c(C)c(C)c2cc(C(=O)NCCc3cc(OC)c(OC)c(OC)c3)ccc21	.	.	-12%	.	.	.
O=C(CCCc1ccccc1)c1ccccc1	1.6µM*	.	0.76µM*	?	1.4µM*	?
Cc1ccc(S(=O)(=O)N2CCN(C(=O)c3cc4c(C)nn(-c5ccccc5)c4s3)CC2)cc1	-2%	-14%	-1%	10µM*	-3%	-6%
COC(=O)c1[nH]c2cc(OC)ccc2c1NC(=O)CN1CCOCC1	1%	-10%	-2%	-23%	0%	0%
CCNc1ccc(C(=O)OCC)cc1NC(=O)c1cccc(S(=O)(=O)N(C)c2ccccc2)c1	-2%	-20%	-1%	7.3µM*	-9%	-1%
CC(C)n1cc(/C=N/NC(=O)COc2cccc3cccnc23)c2ccccc21	0%	.	2.7µM*	?	1%	-5%
N#Cc1ccc(OCC(O)CN2CCN(c3ncc(C(F)(F)F)cc3Cl)CC2)cc1 (configuration not stated)	-18%	.	-4%	5.8µM*	-15%	-13%
COc1ccc(CCNC(=O)c2cc(-c3ccc(C)c(C)c3O)n[nH]2)cc1OC	-1%	-32%	?	?	0%	-13%
CCCN1C(=O)/C(=C2\SC(N3CCCCC3)=NC2=O)c2ccccc21	1.3µM*	19%	2.1µM*	?	2.8µM*	10%
O=c1c2ccccc2oc2cc(NCCCN3CCOCC3)ccc12	4µM*	.	11µM*	?	3.5µM*	?
